High-throughput results deposited in PubChem by several laboratories.
DSG3 Ab inh: human desmoglein-3 autoantibody binding inhibition | binding (percent of control), % at 10 µM | P32926 | DSG3-coupled beads, scFv-anti-DSG3-GFP binding, flow cytometry; hits give low values | actives 0.48% (n = 310,000);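 active = binding more than 3 SD below its plate's average and above zero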;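 also: hits lower antibody fragment binding to DSG3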
DAGLB inh: diacylglycerol lipase beta (human) inhibition. Q8NCG7. HEK293T DAGLB membrane lysate, EnzChek fluorogenic substrate. inhibition, % at 5.17 µM. actives 0.059% (n = 340,000). AID 504411; in the data active = inhibition above about 34%
Target sequence (Q8NCG7 whole entry, looked up): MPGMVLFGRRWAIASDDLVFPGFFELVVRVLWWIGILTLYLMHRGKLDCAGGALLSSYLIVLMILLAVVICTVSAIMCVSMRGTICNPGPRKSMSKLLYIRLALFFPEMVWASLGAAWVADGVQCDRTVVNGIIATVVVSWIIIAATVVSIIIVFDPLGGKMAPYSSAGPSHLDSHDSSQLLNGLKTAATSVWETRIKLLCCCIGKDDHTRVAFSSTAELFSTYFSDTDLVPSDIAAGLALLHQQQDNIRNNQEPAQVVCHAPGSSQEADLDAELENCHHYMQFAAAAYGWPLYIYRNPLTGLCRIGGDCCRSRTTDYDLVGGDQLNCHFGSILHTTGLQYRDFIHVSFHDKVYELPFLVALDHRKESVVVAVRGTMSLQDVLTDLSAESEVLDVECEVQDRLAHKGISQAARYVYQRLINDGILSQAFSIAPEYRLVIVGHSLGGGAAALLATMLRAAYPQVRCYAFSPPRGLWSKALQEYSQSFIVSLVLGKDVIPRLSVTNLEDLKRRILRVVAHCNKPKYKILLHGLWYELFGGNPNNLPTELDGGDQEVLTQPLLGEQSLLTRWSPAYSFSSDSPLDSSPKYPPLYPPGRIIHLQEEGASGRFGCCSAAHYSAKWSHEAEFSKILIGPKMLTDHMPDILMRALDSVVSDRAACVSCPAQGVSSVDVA
MsrA act: bovine methionine sulfoxide reductase A activation | purified bovine MsrA, absorbance read-out | activation, % at 10.6 µM | actives 0.3% (n = 360,000); in the data active = activation above about 7.5%
rCAG RNA binder: binds r(CAG) RNA repeats; r(CAG) RNA repeat, TO-PRO-1 dye displacement fluorescence; AID 651821; actives 1.3% (n = 370,000); inhibition, % at 3 µM;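 active = inhibition above the plate cutoff, the mean of all test compounds on that plate plus 3 SD, cut at about 35% in these data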;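 also: higher means more dye released from RNA so lower well fluorescence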
MsrA inhibitor: bovine MsrA inhibition; purified bovine MsrA, absorbance read-out; inhibition, % at 15.5 µM; actives 0.75% (n = 360,000); AID 651718; in the data active = inhibition above about 4.5%
NadD block: blocks S. aureus nicotinate mononucleotide adenylyltransferase. purified NadD enzyme, colorimetric absorbance read-out. inhibition, % at 20 µM. actives 0.78% (n = 360,000). AID 602399; in the data active = inhibition above about 26%
rCAG bind conf: r(CAG) RNA repeat binding, confirmation; shares compounds with rCAG RNA binder; inhibition, % at 3 µM; actives 70% (n = 4,300); AID 652065; TO-PRO-1 dye displacement fluorescence;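 active = inhibition above a per-plate cutoff, the mean inhibition of sample wells plus 3 SD, cut at about 35% in these data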;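 also: loss of TO-PRO-1 fluorescence as compound displaces dye from 1x1 AA loop RNA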
DNA CAG counter: disrupts DNA CAG TO-PRO-1 complex, flagging rCAG hits; shares compounds with rCAG RNA binder; d(CAG) DNA oligo TO-PRO-1 dye displacement, fluorescence; inhibition, % at 3 µM; actives 94% (n = 4,300);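 active = inhibition above its plate's cutoff, the mean test-well inhibition plus 3 SD, cut at about 4.8% in these data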;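 also: hits displace the dye from DNA and so lower well fluorescence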
DNA CAG DR: counter-screen for rCAG binders: inhibitors of DNA CAG TO-PRO-1 complex; shares compounds with rCAG RNA binder; DNA CAG/GTC duplex TO-PRO-1 dye displacement fluorescence; IC50, µM; actives 20% (n = 250); in the data active = IC50 below about 10 µM
Numbers stand for hits; – = inactive; · = no result shown. An excerpt weighted towards active compounds, which were near 3.2% of everything screened.

SMILES	DSG3 Ab inh	DAGLB inh	MsrA act	rCAG RNA binder	MsrA inhibitor	NadD block	rCAG bind conf	DNA CAG counter	others
O=[N+]([O-])c1ccc(-c2nc(Nc3ccc(O)cc3)c3ccccc3n2)cc1	–	–	–	36.6	–	–	–	10.3
COc1ccc(/C=C2\SC(=O)N(CC(=O)NNC(=O)c3ccccc3O)C2=O)cc1OC	–	–	–	50.5	–	–	45.9	15.7
Nc1nonc1-n1nnc(C(=O)N/N=C/c2ccco2)c1-c1ccccc1	–	–	–	–	–	–	·	·
COc1ccc(Cn2ccc3ccc(-c4ccc5ccn(Cc6ccc(F)cc6)c5c4)cc32)cc1	·	·	·	–	·	·	·	·
CCOC(=O)c1c(NC(=O)CSc2ccccc2C(=O)O)sc(C)c1C	–	–	–	39.6	–	–	40.9	13.4
O=C(CNC(=O)c1cccs1)Nc1ncccc1O	–	–	–	–	–	–	·	·
S=c1[nH]nc(-c2ccncc2)n1/N=C/C(Cl)=C\c1ccccc1	–	–	–	39.4	–	–	–	9.5
COCCNc1nc(Nc2ccc(F)cc2)c2sccc2n1	·	·	–	–	–	–	·	·
Cc1ccc(C2=NOC(=O)/C2=C\c2ccc(C)o2)cc1	–	–	–	37.2	–	–	–	6.8
CC(=O)Nc1cc(Cl)c(N=Cc2ccc(O)cc2O)cc1Cl	–	–	–	–	–	–	·	·
COc1ccccc1N1CCN(C(=O)c2ccc3nc(-c4ccco4)c(-c4ccco4)nc3c2)CC1	·	–	–	–	–	–	·	·
CSC(=NS(=O)(=O)c1ccccc1)NNC(=O)c1c(-c2c(Cl)cccc2Cl)noc1C	·	·	–	34.8	–	–	–	–
Cc1nccc(-c2cccc(N/N=C(\C#N)C(=O)c3ccccc3)c2)n1	–	–	–	51	–	–	35	9.3
COc1ccc(S[C@]2(C(=O)N3CCN(C(C)=O)CC3)CC(=O)N(S(=O)(=O)c3ccc(F)cc3)[C@@H]2c2ccc(OC)cc2)cc1	·	·	·	–	·	·	·	·
CCOc1ccccc1N(CC(=O)NCCc1ccc(OC)c(OC)c1)S(=O)(=O)c1ccccc1	–	–	–	43	–	–	–	–
COc1cc(/C=C/C(=O)O)cc(S(=O)(=O)NC2CCCC2)c1OC	–	–	–	–	–	–	·	·
Cc1cc(/C=N/NC(=O)C(O)(c2ccccc2)c2ccccc2)c(C)n1-c1cccc(C(=O)O)c1	–	–	–	40.7	–	–	57.9	25.8
O=C(NCCc1ccc2c(c1)OCO2)c1cc(-c2ccccc2)c(N2CCOCC2)s1	·	·	·	–	·	·	·	·
N#CC1=C(SCC(=O)NC2CC2)NC(=O)C(C#N)C12CCCCC2 (stereo unspecified)	–	–	–	–	–	–	·	·
O=C(O)/C(=C\c1cccc([N+](=O)[O-])c1)c1ccc(S(=O)(=O)N2CCCCC2)s1	–	–	–	38	–	–	44	14
CC(C)c1ccc(/C=N/n2c(COc3ccccc3)n[nH]c2=S)cc1	–	–	–	36.2	–	–	47.5	11.4
O=C(Nc1ccc(Nc2ccccc2)cc1)c1ccccc1	–	·	·	–	–	·	·	·
O=C(NCc1ccccc1)C(c1ccco1)N1CCN(c2ccccc2F)CC1 (stereo unspecified)	·	·	·	–	–	·	·	·
O=[N+]([O-])c1ccc2nc(NS(=O)(=O)c3ccc(F)cc3)sc2c1	·	–	–	43	–	–	–	–
Cc1[nH]c2ccccc2c1N=Nc1ccc(F)cc1	–	–	–	–	–	–	·	·
SMILES	DSG3 Ab inh	DAGLB inh	MsrA act	rCAG RNA binder	MsrA inhibitor	NadD block	rCAG bind conf	DNA CAG counter	others
CCN(CC)S(=O)(=O)c1ccc(N2CCOCC2)c(NS(=O)(=O)c2ccc(Cl)s2)c1	–	–	–	43.9	–	–	39.1	10.1
O=C(O)c1ccccc1C(=O)Nc1cccc([N+](=O)[O-])c1	–	–	–	–	–	–	·	·
CCOc1ccc(-c2ccc(/C=C3/C(=N)N4C(C)=CSC4=NC3=O)o2)c([N+](=O)[O-])c1	–	–	–	49	–	32	–	12
CC(C)(C)c1ccc(CC(=O)N2CCC2(C)C(=O)NS(=O)(=O)c2ccc(F)cc2F)cc1 (stereo unspecified)	·	·	–	41.4	–	–	–	6.1
CC(=O)Nc1ccc(S(=O)(=O)Nc2nc3ccccc3nc2Nc2ccc(C(=O)O)c(O)c2)cc1	–	–	–	47	–	–	45	13
Cc1cccc(Cc2cnc(N3C(=N)SC(c4ccccc4)C3=O)s2)c1 (stereo unspecified)	–	–	–	40	–	–	53	18
COc1cc(/C=C2\C(=N)N3N=C(S(C)(=O)=O)SC3=NC2=O)cc(OC)c1OCCOc1ccc(C)cc1	–	–	–	57	–	30	88	58
CCOc1ccc(NC(=O)Nc2nc(SCC)ns2)cc1	–	–	–	65	–	–	–	18
COCCOC(=O)C1=C(C)NC(SCC(=O)NC(C)(C)C)=C(C#N)C1c1ccco1 (stereo unspecified)	–	–	–	–	–	–	·	·
CCc1ccc(/C=C/C(=O)C2C(=O)c3ccccc3C2=O)cc1	–	–	–	64.4	–	–	78.6	38.7
CC(=O)c1cc(F)c(N2CCCCCC2)cc1C	–	–	–	–	–	–	·	·
Cc1cc(C)n(/N=C/c2cc([N+](=O)[O-])ccc2O)c(=O)c1	–	–	–	–	–	–	·	·
O=C(N/N=C/c1cc(Cl)cc([N+](=O)[O-])c1O)c1cccc(S(=O)(=O)N2CCOCC2)c1	–	–	–	68	–	–	56	20
O=C(Nc1c(-c2ccccc2)[nH][nH]c1=O)c1cccs1	·	·	·	–	–	·	·	·
NC(c1ccccc1)c1csc(Nc2cc(Oc3ccccc3)ncn2)n1 (stereo unspecified)	·	·	–	–	–	–	·	·
COCCCNC(=O)/C=C/c1ccc(Cl)cc1Cl	·	–	–	–	–	–	·	·
O=C1OCCN1C(=O)[C@H]1[C@H](c2ccc([N+](=O)[O-])cc2)C(c2cccc(Cl)c2)=NN1c1ccc(Br)cc1	–	–	–	–	–	–	·	·
Cc1cnc(C(=O)OCC(=O)Nc2oc(-c3ccccc3)c(-c3ccccc3)c2C#N)cn1	·	–	–	46.1	–	–	51.3	14.1
FC(F)(F)c1ccccc1Cc1c(-c2cccc(Br)c2)nc2ccc(Br)cn12	·	·	–	–	–	–	·	·
O=C(Nc1ccc(S(=O)(=O)N2CCOCC2)cc1)c1cc(-c2ccccc2O)n[nH]1	–	–	–	35	–	–	–	7.9
COC(=O)CN(c1nc(C)cc(OC)n1)S(=O)(=O)c1ccccc1	–	–	–	–	–	–	·	·
Cc1ccc(S(=O)(=O)Nc2ccc(Br)cc2/C=N/n2cnnc2)cc1	–	–	–	45	–	–	39	13
COc1ccc(CN2C(=O)CCCC2(C)c2nnnn2-c2ccc3c(c2)OCCO3)cc1 (stereo unspecified)	·	·	·	–	·	·	·	·
